High-throughput results from PubChem BioAssay.
ssDAF-12 act = activators of S. stercoralis DAF-12 nuclear receptor | AID 652126 | HEK293 ssDAF-12/GRIP1 lit1-tk-luc reporter, luminescence; % of 3 µM dafachronic acid response | activation, % at 6.8 µM | actives 1% (n = 370,000);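 active = activation above the mean over all tested compounds plus 3 SD, cut at about 0.9% in these data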;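 also: 0% = DMSO-only wells and 100% = 3 µM delta7-dafachronic acid wells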
DAX1 inh-1 = inhibits human nuclear receptor DAX1 | P51843 | HEK293 Gal4-DAX1 luciferase reporter, luminescence | inhibition, % at 6.75 µM | actives 0.99% (n = 340,000) | AID 504766;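 active = inhibition above the mean over all tested compounds plus 3 SD, cut at about 4.2% in these data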;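 also: 0% = DAX1-transfected cells with DMSO and 100% = empty-vector control cells with DMSO; inhibition shows as a rise in luminescence from relieved DAX1 repression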
Target sequence (P51843 207-470 limits assumed): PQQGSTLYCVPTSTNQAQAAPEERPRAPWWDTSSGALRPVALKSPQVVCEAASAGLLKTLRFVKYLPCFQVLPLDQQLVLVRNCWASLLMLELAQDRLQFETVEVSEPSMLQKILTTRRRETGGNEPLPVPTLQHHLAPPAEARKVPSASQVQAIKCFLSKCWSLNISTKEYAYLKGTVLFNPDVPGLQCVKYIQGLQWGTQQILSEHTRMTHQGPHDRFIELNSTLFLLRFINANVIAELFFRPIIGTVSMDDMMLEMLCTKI
hgDAF12 agonist = agonists of H. glycines DAF-12 nuclear receptor. activation, % at 6.8 µM. actives 1.8% (n = 370,000). HEK293 GAL4-hgDAF12 UAS-luciferase reporter, agonist luminescence; normalized to butyrate control. AID 687014;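 active = activation above a cutoff set at the mean of all screened compounds plus 3 SD, cut at about 10% in these data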;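 also: 0% = DMSO wells and 100% = sodium butyrate wells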
DAX1 inh-2 = blocks DAX1 repression of SF-1 activated StAR promoter | HEK293T StAR-luciferase reporter, SF-1/DAX-1 repression relief | inhibition, % at 6.8 µM | actives 1.1% (n = 370,000) | AID 652010;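 active = inhibition above the mean over all tested compounds plus 3 SD, cut at about 3.6% in these data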;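 also: 0% = DAX-1 cells with DMSO and 100% = cells lacking DAX-1 with DMSO; higher inhibition means more luminescence from relief of DAX-1 repression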
hcDAF-12 act = activators of H. contortus DAF-12 nuclear receptor. actives 1.4% (n = 370,000). activation, % at 6.8 µM. HEK293 hcDAF-12 lit1-tk-luc reporter, luminescence; 0% DMSO, 100% Δ7-dafachronic acid;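 active = activation above the mean of all tested compounds plus 3 SD, cut at about 5.5% in these data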;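 also: 100% = response to 3 µM Δ7-dafachronic acid high control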
AHR activator = activates the human aryl hydrocarbon receptor. AHR-responsive luciferase reporter cells, luminescence. P35869. actives 2.5% (n = 320,000). activation, % at 5 µM; in the data active = activation above about 47%;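 also: 0% = vehicle wells and 100% = reference agonist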
An asterisk follows results filed as active. Only some compounds are listed: those with a hit (about 5.7% of all), similar ones and a draw of the others.

How did Cc1ccc(-c2cc(C(=O)NN=Cc3ccccc3OCC(=O)O)[nH]n2)cc1 do in these assays?
ssDAF-12 act: -1; hgDAF12 agonist: 4; DAX1 inh-2: 0; hcDAF-12 act: 2

Results for Nc1ccn([C@@H]2O[C@H](C(=O)N[C@H](Cc3ccccc3)C(=O)N3CCN(CCO)CC3)[C@@H](O)[C@H]2O)c(=O)n1 ?
ssDAF-12 act: -1; hgDAF12 agonist: -3; DAX1 inh-2: -1; hcDAF-12 act: -1

How did O=c1[nH]c(SCc2n[nH]c(=S)n2-c2ccccc2)nc2ccccc12 do in these assays?
ssDAF-12 act: -1; DAX1 inh-1: 1; hgDAF12 agonist: 0; DAX1 inh-2: 1; hcDAF-12 act: 0; AHR activator: 9

Results for O=Cc1c(-c2ccccc2)nc2ccccn12 ?
ssDAF-12 act: -1; DAX1 inh-1: 1; hgDAF12 agonist: 6; DAX1 inh-2: -1; hcDAF-12 act: 0; AHR activator: 89*

How did CC1Oc2ccccc2N(CC(=O)NCc2ccc3c(c2)OCO3)C1=O (stereo not drawn) do in these assays?
ssDAF-12 act: 0; DAX1 inh-1: 1; hgDAF12 agonist: 11*; DAX1 inh-2: 1; hcDAF-12 act: 2; AHR activator: 24

How did Cc1coc2c(C)c3oc(=O)c(CCC(=O)NCCC(=O)O)c(C)c3cc12 do in these assays?
ssDAF-12 act: -1; DAX1 inh-1: 0; hgDAF12 agonist: -3; DAX1 inh-2: 0; hcDAF-12 act: -2; AHR activator: -1

What do the screens show for `Cc1ccsc1C(=O)OCc1nnc(-c2ccccc2)o1`?
ssDAF-12 act: -1; DAX1 inh-1: 2; hgDAF12 agonist: 2; DAX1 inh-2: 4.0*; hcDAF-12 act: 1; AHR activator: 7

Results for C[C@@H]1CN([C@@H](C)CO)C(=O)c2cccc(NC(=O)C3CCCCC3)c2O[C@@H]1CN(C)C(=O)NC1CCCCC1 ?
ssDAF-12 act: -1; DAX1 inh-1: 1; hgDAF12 agonist: 1; DAX1 inh-2: 0; hcDAF-12 act: -2; AHR activator: 1

What do the screens show for `Cc1ccc(-c2ccc(SCC(=O)Nc3cc(C)on3)nn2)cc1`?
ssDAF-12 act: -2; DAX1 inh-1: 0; hgDAF12 agonist: 2; DAX1 inh-2: 0; hcDAF-12 act: 0; AHR activator: 2

How did Cn1c(CCN2CCN(c3ccccn3)CC2)nc2cc(NS(=O)(=O)c3ccccc3)ccc21 do in these assays?
ssDAF-12 act: -2; DAX1 inh-1: 0; hgDAF12 agonist: -5; DAX1 inh-2: -1; hcDAF-12 act: -2; AHR activator: 5

What do the screens show for `COc1ccc(C(=O)NCCn2ccc3ccccc32)cc1`?
ssDAF-12 act: -1; DAX1 inh-1: 2; hgDAF12 agonist: -1; DAX1 inh-2: 0; hcDAF-12 act: -1; AHR activator: -5

What do the screens show for `CCCC(C)(C)C(=O)N1CCC1(C)C(=O)NS(=O)(=O)c1ccc(Cl)cc1` (stereo not drawn)?
ssDAF-12 act: -1; hgDAF12 agonist: 2; DAX1 inh-2: -1; hcDAF-12 act: 1

What do the screens show for `Cc1ccccc1NC(=O)Cc1nc(COC(=O)c2cc([N+](=O)[O-])ccc2N)cs1`?
ssDAF-12 act: -1; DAX1 inh-1: 0; hgDAF12 agonist: 0; DAX1 inh-2: -1; hcDAF-12 act: 1; AHR activator: 0

Results for CCc1nc2nc(C)c(NS(=O)(=O)c3ccc(Cl)cc3)c(=O)n2[nH]1 ?
ssDAF-12 act: -1; DAX1 inh-1: -1; hgDAF12 agonist: 0; DAX1 inh-2: 0; hcDAF-12 act: 0; AHR activator: 1

What do the screens show for `COC(=O)C1(F)C(=O)NC(=O)NC1OC` (stereo not drawn)?
ssDAF-12 act: -1; hgDAF12 agonist: 6; DAX1 inh-2: -1; hcDAF-12 act: -1

How did COc1ccc(C(=O)Nc2cc(OC)nc(OC)n2)cc1 do in these assays?
ssDAF-12 act: 0; DAX1 inh-1: 1; hgDAF12 agonist: 12*; DAX1 inh-2: 2; hcDAF-12 act: 4; AHR activator: 9

What do the screens show for `Nc1nc(COc2ccc(Cl)cc2)cs1`?
ssDAF-12 act: -1; DAX1 inh-1: 1; hgDAF12 agonist: 6; DAX1 inh-2: 1; hcDAF-12 act: 1; AHR activator: -3

What do the screens show for `Cc1ccccc1-c1nc(-c2ccc(NC(=O)c3ccc(Br)o3)cc2)no1`?
ssDAF-12 act: -1; DAX1 inh-1: 1; hgDAF12 agonist: 6; DAX1 inh-2: 0; hcDAF-12 act: 1; AHR activator: 21

What do the screens show for `O=C(CSCC(=O)N1CCOCC1)Nc1nc(-c2ccc3c(c2)OCO3)cs1`?
ssDAF-12 act: 0; DAX1 inh-1: 3; hgDAF12 agonist: 5; DAX1 inh-2: 2; hcDAF-12 act: 5; AHR activator: 50*

Results for CCc1n[nH]c(=S)n1/N=C/c1ccccc1OCc1ccc(Cl)cc1 ?
ssDAF-12 act: -2; DAX1 inh-1: 2; hgDAF12 agonist: 3; DAX1 inh-2: 0; hcDAF-12 act: -1; AHR activator: 66*

Results for O=C(Nc1ccc(Cl)cc1)c1nc[nH]c1C(=O)NCCCNC(=O)c1[nH]cnc1C(=O)Nc1ccc(Cl)cc1 ?
AHR activator: 6

What do the screens show for `COc1cccc(NC(=O)Nc2ccc(Cc3ccncc3)cc2)c1`?
ssDAF-12 act: -1; DAX1 inh-1: -1; hgDAF12 agonist: 9; DAX1 inh-2: 0; hcDAF-12 act: -2; AHR activator: 5

What do the screens show for `CCN(CC)CCCn1c2c(c(SCC(=O)Nc3cccc(C(C)=O)c3)nc1=O)CCC2`?
ssDAF-12 act: -1; DAX1 inh-1: -1; hgDAF12 agonist: 0; DAX1 inh-2: 1; hcDAF-12 act: 1; AHR activator: -1

How did O=C1c2ccccc2NC(c2cccc(Cl)c2)N1N=C1CCCCCC1 (stereo not drawn) do in these assays?
ssDAF-12 act: -1; DAX1 inh-1: 4.9*; hgDAF12 agonist: 7; DAX1 inh-2: 2; hcDAF-12 act: 2; AHR activator: 13

Results for O=C(Cn1cnc2ccccc2c1=O)c1ccc2c(c1)OCCO2 ?
ssDAF-12 act: 0; DAX1 inh-1: 2; hgDAF12 agonist: 11*; DAX1 inh-2: 2; hcDAF-12 act: 3; AHR activator: 9

What do the screens show for `CCCOC1CCCN(C(=O)CCc2nnc(Cc3cccc(C)c3)o2)C1` (stereo not drawn)?
ssDAF-12 act: -1; DAX1 inh-1: 3; hgDAF12 agonist: 11*; DAX1 inh-2: 1; hcDAF-12 act: 3; AHR activator: 4

How did O=C(CSc1nc2ccccc2c(=O)n1-c1ccccc1)N1CCc2ccccc2C1 do in these assays?
ssDAF-12 act: 1.0*; DAX1 inh-1: -1; hgDAF12 agonist: 0; DAX1 inh-2: -1; hcDAF-12 act: 2; AHR activator: 0

Results for COc1ccc(OC)c2c1sc(=NC(=O)c1ccco1)n2C ?
ssDAF-12 act: -1; DAX1 inh-1: 1; hgDAF12 agonist: 3; DAX1 inh-2: 0; hcDAF-12 act: 4; AHR activator: 51*

What do the screens show for `CCc1cc2c(=O)c(-c3ccc4c(c3)OCCO4)coc2cc1OC(=O)c1ccco1`?
ssDAF-12 act: -1; DAX1 inh-1: 1; hgDAF12 agonist: 11*; DAX1 inh-2: 3; hcDAF-12 act: 3; AHR activator: -2
